Compound activity (PubChem)
IDE exosite inh: exo-site inhibitors of human IDE, primary screen, biochemical, fluorescence anisotropy, probe displacement. Insulin-degrading enzyme (Homo sapiens), P14735. purified IDE, FL-6b probe fluorescence polarization; active compounds read low. z-score at 20 µM. hit rate 6.3% among 17,000;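 active means z-score of -3 or lower, meaning strong loss of probe binding signal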;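 further: His-tagged human IDE residues 42-1019 made in E. coli with 30 nM FL-6b probe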
Target sequence (P14735 42-1019 limits assumed): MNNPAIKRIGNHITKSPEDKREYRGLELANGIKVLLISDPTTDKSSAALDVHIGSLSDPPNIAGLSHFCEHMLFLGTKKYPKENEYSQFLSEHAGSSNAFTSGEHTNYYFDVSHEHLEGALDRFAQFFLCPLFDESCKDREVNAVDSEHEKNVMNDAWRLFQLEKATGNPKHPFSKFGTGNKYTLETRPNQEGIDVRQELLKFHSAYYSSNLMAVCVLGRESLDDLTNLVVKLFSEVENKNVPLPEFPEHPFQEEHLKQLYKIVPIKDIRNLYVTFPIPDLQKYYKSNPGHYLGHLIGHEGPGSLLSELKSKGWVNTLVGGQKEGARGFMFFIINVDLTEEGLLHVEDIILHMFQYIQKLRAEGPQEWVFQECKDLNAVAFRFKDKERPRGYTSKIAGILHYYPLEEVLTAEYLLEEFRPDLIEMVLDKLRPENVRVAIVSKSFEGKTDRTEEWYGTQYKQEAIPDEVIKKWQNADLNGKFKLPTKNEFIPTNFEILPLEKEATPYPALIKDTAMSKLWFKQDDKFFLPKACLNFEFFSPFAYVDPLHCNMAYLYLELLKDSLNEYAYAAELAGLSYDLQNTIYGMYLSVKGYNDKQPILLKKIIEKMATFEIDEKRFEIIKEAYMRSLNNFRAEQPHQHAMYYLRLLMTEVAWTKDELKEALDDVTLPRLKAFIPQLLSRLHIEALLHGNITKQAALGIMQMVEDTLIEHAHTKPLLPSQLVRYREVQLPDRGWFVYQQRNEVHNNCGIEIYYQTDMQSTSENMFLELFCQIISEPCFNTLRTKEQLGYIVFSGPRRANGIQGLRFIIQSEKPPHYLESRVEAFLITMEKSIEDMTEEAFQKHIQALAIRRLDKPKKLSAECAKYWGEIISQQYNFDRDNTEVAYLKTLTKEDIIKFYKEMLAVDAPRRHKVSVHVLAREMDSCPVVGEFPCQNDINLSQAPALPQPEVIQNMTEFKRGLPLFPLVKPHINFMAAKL
The depositor's hits bear a star; ! = a repeat was not active. This is one part of a sample in which hits are shown more often than they occur.

SMILES	IDE exosite inh
CC(C)CNC[C@@H]1[C@@H](c2ccccc2)[C@@H](CO)N1Cc1ccc(F)cc1	-1.8
N#C[C@@H]1[C@@H](c2ccc(C#Cc3ccccc3F)cc2)[C@H](CO)N1C(=O)C1CCCCC1	1.4
O=S(=O)(c1ccccc1F)N1CCCCN2[C@H](CO)[C@H](c3ccc(-c4cncnc4)cc3)[C@H]2C1	5.1
CC(=O)N1CCCCN2[C@H](CO)[C@H](c3ccc(C#Cc4ccccc4F)cc3)[C@H]2C1	-7.3*
CCS(=O)(=O)N(C)C[C@H]1[C@@H](c2ccccc2)[C@@H](CO)N1C(=O)CN(C)C	-0.093
CCc1csc(N2[C@@H](C#N)[C@@H](c3ccc(-c4cccc(F)c4)cc3)[C@@H]2CO)n1	2.2
COc1ccc2c3c([nH]c2c1)[C@H](CO)N(C(=O)C1CCOCC1)CC31CN(C(=O)NC(C)C)C1	-0.62
CO[C@H]1CN(C)C(=O)c2ccc(NC(=O)Nc3c(C)noc3C)cc2OC[C@@H](C)N(CCC(F)(F)F)C[C@@H]1C	0.7
CS(=O)(=O)N1CC(=O)N2[C@H](C1)[C@H](c1ccc(Br)cc1)[C@@H]2CO	0.089
Cc1cccc(-c2ccc([C@@H]3[C@H]4CN(C(=O)c5cnccn5)CC(=O)N4[C@H]3CO)cc2)c1	-16*
Cn1cnc(S(=O)(=O)N2CCCCN3[C@H](C2)[C@H](c2ccc(-c4ccccc4)cc2)[C@@H]3CO)c1	1.7
Cc1ccccc1-c1ccc(C2[C@H]3CNC[C@@H]2N3Cc2ccc3c(c2)OCO3)cc1 (stereo not given in full)	-0.77
OC[C@H]1[C@@H]2c3ccccc3NC[C@@H]2N1Cc1ccccc1Cl	2.2
C[C@H](CO)N1C[C@H](C)[C@@H](CN(C)Cc2ccc(Cl)c(Cl)c2)OCCCC[C@H](C)Oc2ccc(NC(=O)c3ccncc3)cc2C1=O	-0.68
COc1ccccc1-c1ccc([C@@H]2[C@@H](C#N)N(C(=O)NC(C)C)[C@@H]2CO)cc1	-13*
O=C(c1ccccc1F)N1CC(=O)N2[C@H](CO)[C@@H](c3ccc(C#Cc4ccccc4)cc3)[C@@H]2C1	0.93
Cn1cnc(S(=O)(=O)N2CCCCN3[C@H](CO)[C@@H](c4ccc(-c5cccc(F)c5)cc4)[C@H]3C2)c1	0.035
N#C[C@@H]1[C@H](c2ccccc2C2=CCCCC2)[C@H](CO)N1C(=O)NC1CCCC1	0.86
O=C(Nc1ccc(F)cc1)N1CC(=O)N2[C@H](CO)[C@H](c3ccc(Br)cc3)[C@@H]2C1	1.1
CN(C)C(=O)c1ccc(-c2ccccc2[C@@H]2[C@@H](CO)N(C(=O)C3CCC3)[C@H]2C#N)cc1	2.5
CC(C)NC(=O)N1[C@H](C#N)[C@H](c2ccccc2-c2ccc(F)cc2)[C@@H]1CO	1.6
Cc1cccc(-c2ccc([C@H]3[C@H]4CN(S(=O)(=O)c5ccccc5C)CCCCN4[C@H]3CO)cc2)c1	4.5
COC(=O)[C@@H]1[C@@H](CO)[C@@H]2Cn3c(ccc(-c4cncnc4)c3=O)[C@@H]2N1CCC(F)(F)F	0.25
O=C(C1CCCCC1)N1CC(=O)N2[C@H](CO)[C@H](c3ccc(-c4cccnc4)cc3)[C@H]2C1	-4.7*
COc1ccccc1-c1ccc([C@@H]2[C@@H](CO)N3CCCCN(C(=O)c4cccnc4)C[C@@H]23)cc1	-1.8
SMILES	IDE exosite inh
Cc1ccccc1S(=O)(=O)N1CCCCN2[C@@H](CO)[C@@H](c3ccc(-c4cccnc4)cc3)[C@@H]2C1	-14*
COc1cccc(-c2ccc([C@H]3[C@H]4CN(CC5CC5)CCCCN4[C@H]3CO)cc2)c1	-4.1*
N#C[C@H]1[C@H](c2ccccc2-c2ccc(F)cc2)[C@H](CO)N1C(=O)NC1CCCCC1	-0.27
O=S(=O)(c1ccc(F)cc1)N1CCCCN2[C@@H](CO)[C@@H](c3ccc(-c4cncnc4)cc3)[C@@H]2C1	0.11
C[C@@H](O)C#Cc1ccc([C@H]2[C@H]3CN(CC4CC4)CCCCN3[C@H]2CO)cc1	-1
O=C(NC1CCCC1)N1CCCCN2[C@@H](CO)[C@H](c3ccc(-c4cccnc4)cc3)[C@@H]2C1	-2.9
C[C@@H]1CCCCO[C@@H](CN(C)S(=O)(=O)c2cn(C)cn2)[C@@H](C)CN([C@H](C)CO)C(=O)c2cc(NC(=O)Nc3cccc4ccccc34)ccc2O1	-1.1
COc1ccccc1-c1ccccc1[C@@H]1[C@H](C#N)N(C(=O)CN(C)C)[C@H]1CO	-0.82
N#C[C@@H]1[C@@H](c2ccccc2-c2ccccc2F)[C@H](CO)N1C(=O)Cc1ccccc1	-1
O=C(Nc1ccccc1F)N1C[C@@H]2[C@H](c3ccccc31)[C@@H](CO)N2C(=O)Cc1cccnc1	0.31
COc1cccc(-c2ccc(C3[C@@H]4CN(C(=O)c5ccc(F)cc5)C[C@H]3N4)cc2)c1 (stereo not given in full)	1.8
O=C(c1cnccn1)N1CC(=O)N2[C@@H](CO)[C@@H](c3ccc(-c4ccc(F)cc4)cc3)[C@@H]2C1	3.1
O=C(c1ccc(F)cc1)N1CCCCN2[C@H](CO)[C@@H](c3ccc(C#CC4(O)CCCC4)cc3)[C@@H]2C1	2
C/C=C/c1ccc([C@H]2[C@H](CO)N3C(=O)CN(C(=O)Nc4ccc(OC)cc4)C[C@@H]23)cc1	-0.39
O=C(N[C@@H]1C=C[C@H](CC(=O)N2CCN(c3ccccc3)CC2)O[C@@H]1CO)c1ccccc1	2.7
COc1ccccc1NC(=O)N1CC(=O)N2[C@H](CO)[C@@H](c3ccc(C#CC(C)C)cc3)[C@@H]2C1	-1.8
CN(C[C@H]1N[C@@H](CO)[C@H]1c1ccc(C2=CCCC2)cc1)S(C)(=O)=O	0.77
CC(=O)N1CCCCN2[C@H](C1)[C@H](c1ccc(-c3cccc(C)c3)cc1)[C@@H]2CO	-5.3*
CCN(C[C@@H]1[C@@H](c2ccccc2)[C@H](CO)N1CC1CCCC1)C(C)=O	6
CN1c2ccc(-c3ccc(F)cc3)cc2[C@H]2[C@H](CCN2C(=O)Cc2cccnc2)[C@H]1CO	0.65
CC(=O)NC[C@H]1[C@@H](c2ccc(C3=CCCC3)cc2)[C@@H](CO)N1C(=O)NC(C)C	1.2
O=C(NC1CCCCC1)N1CC(=O)N2[C@H](CO)[C@@H](c3ccc(/C=C/c4ccccc4)cc3)[C@H]2C1	-4.4*
CCS(=O)(=O)N1CC2(C1)[C@H](c1ccccc1)[C@@H](CO)N2C(=O)c1ccccc1	0.23
O=C1CN(S(=O)(=O)Cc2ccccc2)C[C@H]2[C@@H](c3ccc(C#Cc4ccccc4)cc3)[C@@H](CO)N12	-3.5*
O=C(c1ccc(F)cc1)N1CC(=O)N2[C@H](C1)[C@@H](c1ccc(-c3ccccc3F)cc1)[C@@H]2CO	3.9
SMILES	IDE exosite inh
COc1ccc(S(=O)(=O)N2[C@@H]3CNC[C@H]2C3c2ccc(-c3ccccc3OC)cc2)cc1 (stereo not given in full)	-3.6*!
COc1ccc(C#Cc2ccc([C@@H]3[C@@H](CO)N4CCCCN(C(=O)c5ccncc5)C[C@H]34)cc2)cc1	1.7
COc1cccc(-c2ccc(C3[C@@H]4CN(C(=O)c5cnccn5)C[C@H]3N4)cc2)c1 (stereo not given in full)	-8.7*!
O=C(c1cccnc1)N1CCCCN2[C@H](CO)[C@@H](c3ccc(C#Cc4cccnc4)cc3)[C@@H]2C1	-0.3
COCC(=O)N1[C@H](C#N)[C@H](c2ccc(-c3cccc(F)c3)cc2)[C@H]1CO	1.5
Cc1ccc(S(=O)(=O)N2C[C@@H](O)COC[C@H]3O[C@@H](CC(=O)NCc4ccc5c(c4)OCO5)CC[C@@H]32)cc1	0.97
COCC(=O)N1CC2(C1)[C@H](c1ccc(-c3cccc(F)c3)cc1)[C@H](CO)N2C(=O)C1CC1	-1.4
